{
  "source": "PubChem BioAssay (EPA / NIEHS)",
  "key": {"[1]": {"assay": "Tanguay_ZF_120hpf_SWIM_legacy: (Legacy) Oregon State University Tanguay Lab 120 Hour Post-fertilization zebrafish Assay for Swim Bladder Malformation (AID 2283654);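 note: swim bladder malformation in each larva scored yes or no under brightfield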", "procedure,_shortened": "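Dechorionated wild-type Tropical 5D zebrafish embryos, one per well from 6 hpf, were statically exposed at 28C until 120 hpf in 0.64% DMSO. Swim bladder malformation scored as present/absent by brightfield microscopy; not scored in dead larvae.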"}, "[2]": {"assay": "Tanguay_ZF_120hpf_TRUN_legacy: (Legacy) Oregon State University Tanguay Lab 120 Hour Post-fertilization zebrafish Assay for Truncated Body (AID 2283655)", "procedure,_shortened": "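Truncated body is recorded as a binary endpoint at 120 hpf by brightfield imaging of wild-type 5D larvae. Exposure runs statically from 6 hpf at 28C with 0.64% DMSO; embryos dying earlier are not scored.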"}, "[3]": {"assay": "Tanguay_ZF_120hpf_NC_legacy: (Legacy) Oregon State University Tanguay Lab 120 Hour Post-fertilization zebrafish Assay for Notochord and Tail Malformation (AID 2283656)", "procedure,_shortened": "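Dechorionated Tropical 5D wild-type zebrafish embryos, one per well from 6 hpf, statically exposed to 120 hpf at 28C in 0.64% DMSO final. Notochord distortion scored present/absent by brightfield; dead embryos excluded.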"}, "[4]": {"system": "Thyroperoxidase (TPO), gene 54314", "assay": "CCTE_Simmons_AUR_rTPO: CCTE's Amplex UltraRed Assay for Thyroperoxidase (TPO) Inhibition, Simmons Lab (AID 2283662);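 for AC50: potency for loss of signal meaning inhibition of peroxidase activity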", "procedure,_shortened": "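Endpoint is decreased Amplex UltraRed fluorescence after a 30-min, 37C reaction of rat thyroid microsomes with 300 uM H2O2. Eight test concentrations (5 nM–87.5 uM final) in 0.5% DMSO, three biological replicates each.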"}, "[5]": {"assay": "CCTE_Simmons_CellTiterGLO_HEK293T: Viability Assessment in CCTE's Assays for Thyroperoxidase (TPO) Inhibition, Simmons Lab (AID 2283665);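 for AC50: cells exposed to compound for 24 h before readout; actives reduce ATP signal below DMSO vehicle meaning cytotoxicity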", "procedure,_shortened": "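HEK293T, 10 000 cells/well, DMEM + 1% FBS; 8-pt titration 5 nM–87.5 uM [final], 0.5% DMSO; 24 hr, 37C, 5% CO2; CellTiter-Glo luminescence; n=3 biological replicates.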"}, "[6]": {"assay": "CCTE_Padilla_ZF_144hpf_TERATOSCORE: (Legacy) CCTE's 144 Hour Post-fertilization zebrafish Assay Teratoscore, Padilla Lab (AID 2283679; active = hit-call score of the fitted dose curve at least 0.9, where 1 is the maximum; inactive = score below 0.9;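 for AC50: zebrafish embryos with chorions exposed by immersion from 6-8 hpf to 5 dpf with daily renewal; teratogenicity score from eye scoring of death hatching and malformations at 144 hpf; higher score means more developmental defects relative to DMSO baseline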)", "procedure,_shortened": "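Larvae scored by eye at 144 hpf for death, hatching and malformations after a day in clean Hanks'. Before that, daily-renewed exposure at 80 uM (0.4% DMSO, 26C) from roughly 6-8 hpf through 5 dpf, 4 embryos per chemical.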"}, "[7]": {"assay": "Tanguay_ZF_120hpf_TR_legacy: (Legacy) Oregon State University Tanguay Lab 120 Hour Post-fertilization zebrafish Assay for Touch Response (AID 2283667)", "procedure,_shortened": "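Tropical 5D wild-type zebrafish embryos statically exposed to 120 hpf at 28°C, sealed and dark-covered, 0.64% DMSO final; touch response scored as present/absent by brightfield microscopy at 120 hpf. Trimethyltin chloride 5 uM positive control; dead embryos not scored.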"}, "[8]": {"read-out": "solute carrier (SLC10A1), SLC10A1 (gene 6554)", "assay": "LTEA_HepaRG_SLC10A1: Life Technologies and Expression Analysis (LTEA) Assay for solute carrier (SLC10A1) using HepaRG (AID 2283657; active = hit-call score of the fitted dose curve at least 0.9, where 1 is the maximum; inactive = score below 0.9)", "settings": "mRNA level, 48 h; actives raise or lower the signal", "procedure,_shortened": "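HepaRG cells (single lot) exposed 48 h in serum-free induction medium, 8-point half-log series from 100 uM top in 0.5% DMSO, duplicate. SLC10A1 mRNA by qRT-PCR normalised to ACTB, GAPDH, POLR2A; bidirectional fit versus DMSO.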"}, "[9]": {"read-out": "matrix metalloproteinase-1 (MMP1), MMP1 (gene 4312)", "assay": "LTEA_HepaRG_MMP1: Life Technologies and Expression Analysis (LTEA) Assay for matrix metalloproteinase-1 (MMP1) using HepaRG (AID 2283658; active = hit-call score of the fitted dose curve at least 0.9, where 1 is the maximum; inactive = score below 0.9)", "settings": "mRNA level, 48 h; actives raise or lower the signal", "procedure,_shortened": "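HepaRG, ~100,000 cells/well, 48 h pre-culture; serum-free induction medium; test chemical 8 conc (max 100 uM, half-log), duplicate, 48 h; 0.5% DMSO; qRT-PCR MMP1, housekeeping-normalized; gain/loss fit vs DMSO.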"}, "[10]": {"read-out": "Cytochrome P450 (CYP24A1_1), CYP24A1 (gene 1591)", "assay": "LTEA_HepaRG_CYP24A1_1: Life Technologies and Expression Analysis (LTEA) Assay for Cytochrome P450 (CYP24A1_1) using HepaRG (AID 2283671; active = hit-call score of the fitted dose curve at least 0.9, where 1 is the maximum; inactive = score below 0.9)", "settings": "mRNA level, 48 h; actives raise or lower the signal", "procedure,_shortened": "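Differentiated human HepaRG cells in serum-free induction medium, exposed 48 h in duplicate to eight half-log concentrations from 100 uM top, 0.5% DMSO. Transcript measured by TaqMan qRT-PCR, normalised to ACTB, GAPDH, POLR2A; bidirectional fitting versus DMSO.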"}},
  "note": "Results filed as inconclusive are left out. The source made the active and inactive calls. Rule for the calls, unless noted: active = hit-call score of the fitted dose curve at least 0.9, where 1 is the maximum; inconclusive = response in the unintended direction; inactive = score below 0.9.",
  "data": [
    {"smiles": "CN1CCN(c2ccccc2/C=C2\\SCCN(c3ccc(Cl)c(Cl)c3)C2=O)CC1", "values": [
      {"measurement": "outcome", "setting": "[1]", "value": "inactive"},
      {"measurement": "outcome", "setting": "[2]", "value": "inactive"},
      {"measurement": "outcome", "setting": "[3]", "value": "inactive"},
      {"measurement": "outcome", "setting": "[4]", "value": "inactive"},
      {"measurement": "AC50", "setting": "[5]", "value": "9.55 µM (active)"},
      {"measurement": "AC50", "setting": "[6]", "value": "5.38 µM (active)"}
    ]},
    {"smiles": "c1ccc2cc3c(ccc4ccccc43)cc2c1", "values": [
      {"measurement": "outcome", "setting": "[1]", "value": "inactive"},
      {"measurement": "outcome", "setting": "[2]", "value": "inactive"},
      {"measurement": "AC50", "setting": "[4]", "value": "22.6 µM (active)"},
      {"measurement": "AC50", "setting": "[5]", "value": "43.8 µM (active)"},
      {"measurement": "AC50", "setting": "[6]", "value": "20.4 µM (active)"}
    ]},
    {"smiles": "Cc1cc(CCN2CCN(c3nsc4ccccc34)CC2)cc2c1NC(=O)CC2(C)C", "values": [
      {"measurement": "AC50", "setting": "[1]", "value": "3.82 µM (active)"},
      {"measurement": "AC50", "setting": "[2]", "value": "3.08 µM (active)"},
      {"measurement": "AC50", "setting": "[3]", "value": "4.88 µM (active)"},
      {"measurement": "AC50", "setting": "[7]", "value": "6.3 µM (active)"},
      {"measurement": "AC50", "setting": "[6]", "value": "1.64 µM (active)"}
    ]},
    {"smiles": "COCC(C)OCC(C)O", "note": "(centres undefined)", "values": [
      {"measurement": "outcome", "setting": "[1]", "value": "inactive"}
    ]},
    {"smiles": "O=C(O)c1ccccc1C(c1ccc(O)cc1)c1ccc(O)cc1", "values": [
      {"measurement": "outcome", "setting": "[1]", "value": "inactive"},
      {"measurement": "outcome", "setting": "[2]", "value": "inactive"},
      {"measurement": "AC50", "setting": "[4]", "value": "4.26 µM (active)"},
      {"measurement": "outcome", "setting": "[5]", "value": "inactive"},
      {"measurement": "outcome", "setting": "[6]", "value": "inactive"}
    ]},
    {"smiles": "CCCCCCCCCCCCCCCS(=O)(=O)Oc1ccccc1", "values": [
      {"measurement": "outcome", "setting": "[1]", "value": "inactive"},
      {"measurement": "outcome", "setting": "[2]", "value": "inactive"}
    ]},
    {"smiles": "CN(C)C=O", "values": [
      {"measurement": "outcome", "setting": "[1]", "value": "inactive"},
      {"measurement": "outcome", "setting": "[2]", "value": "inactive"}
    ]},
    {"smiles": "CC(C)(C)c1ccc(O)c(C(C)(C)C)c1", "values": [
      {"measurement": "outcome", "setting": "[1]", "value": "inactive"},
      {"measurement": "outcome", "setting": "[2]", "value": "inactive"},
      {"measurement": "outcome", "setting": "[3]", "value": "inactive"},
      {"measurement": "AC50", "setting": "[4]", "value": "13.6 µM (active)"},
      {"measurement": "AC50", "setting": "[5]", "value": "6.68 µM (active)"},
      {"measurement": "AC50", "setting": "[6]", "value": "7.38 µM (active)"}
    ]},
    {"smiles": "CN1CCC[C@H]1c1cccnc1", "values": [
      {"measurement": "outcome", "setting": "[1]", "value": "inactive"},
      {"measurement": "outcome", "setting": "[2]", "value": "inactive"}
    ]},
    {"smiles": "CCCCCCCCC(=O)O", "values": [
      {"measurement": "outcome", "setting": "[1]", "value": "inactive"},
      {"measurement": "outcome", "setting": "[2]", "value": "inactive"}
    ]},
    {"smiles": "COc1ccc([N+](=O)[O-])cc1N", "values": [
      {"measurement": "outcome", "setting": "[1]", "value": "inactive"},
      {"measurement": "outcome", "setting": "[2]", "value": "inactive"},
      {"measurement": "AC50", "setting": "[4]", "value": "3.52 µM (active)"},
      {"measurement": "outcome", "setting": "[5]", "value": "inactive"},
      {"measurement": "outcome", "setting": "[7]", "value": "inactive"}
    ]},
    {"smiles": "C#C[C@]1(O)CC[C@H]2[C@@H]3CCC4=CC(=O)CC[C@@H]4[C@H]3CC[C@@]21C", "values": [
      {"measurement": "outcome", "setting": "[1]", "value": "inactive"},
      {"measurement": "outcome", "setting": "[2]", "value": "inactive"},
      {"measurement": "AC50", "setting": "[8]", "value": "9.92 µM (active)"},
      {"measurement": "outcome", "setting": "[9]", "value": "inactive"},
      {"measurement": "AC50", "setting": "[4]", "value": "64.9 µM (active)"},
      {"measurement": "AC50", "setting": "[5]", "value": "66 µM (active)"},
      {"measurement": "outcome", "setting": "[10]", "value": "inactive"},
      {"measurement": "AC50", "setting": "[6]", "value": "16.1 µM (active)"}
    ]}
  ]
}
